Results: PubChem BioAssay (EPA / NIEHS)
Results filed as inconclusive are left out. The source made the active and inactive calls. Rule for the calls: active = hit-call score of the fitted dose curve at least 0.9, where 1 is the maximum; inconclusive = response in the unintended direction; inactive = score below 0.9.

Columns and labels:
[1] = ATG_GAL4_TRANS: Attagene TRANS-FACTORIAL HepG2 Assay for GAL4 (Internal Marker) (AID 2282976); conditions: HepG2 Attagene TRANS GAL4 internal marker reporter
Method in brief: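 RT-PCR/capillary electrophoresis readout of reporter mRNA. HepG2, transient MRTU transfection (GAL4-UAS reporters), 24 h compound exposure. Background-control endpoint, positive direction vs DMSO baseline.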

[2] = molecular target: Oxysterols receptor LXR-alpha (Homo sapiens) (UniProt Q13133); experiment: ATG_LXRa_TRANS: Attagene TRANS-FACTORIAL HepG2 Assay for human Liver X Receptor alpha (LXRa) (AID 2282980); conditions: HepG2 Attagene TRANS reporter, LXRa transactivation
Oxysterols receptor LXR-alpha (Homo sapiens), sequence (Q13133 whole entry, looked up, the tested form may be a part): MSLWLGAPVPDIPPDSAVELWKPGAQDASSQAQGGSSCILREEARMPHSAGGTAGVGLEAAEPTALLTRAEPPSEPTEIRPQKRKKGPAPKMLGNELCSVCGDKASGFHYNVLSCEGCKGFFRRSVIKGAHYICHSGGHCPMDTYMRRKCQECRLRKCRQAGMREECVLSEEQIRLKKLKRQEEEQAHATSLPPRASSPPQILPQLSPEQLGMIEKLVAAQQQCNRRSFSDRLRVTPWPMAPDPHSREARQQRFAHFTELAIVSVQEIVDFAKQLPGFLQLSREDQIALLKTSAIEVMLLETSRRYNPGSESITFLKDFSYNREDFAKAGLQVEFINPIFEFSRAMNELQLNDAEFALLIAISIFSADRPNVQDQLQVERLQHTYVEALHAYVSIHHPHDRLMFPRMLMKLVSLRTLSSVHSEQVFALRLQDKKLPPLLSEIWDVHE
Method in brief: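 Read-out: reporter transcript levels by RT-PCR plus capillary electrophoresis, fluorescence intensity. Transiently transfected HepG2, exogenous NR-GAL4 chimera, GAL4-UAS reporters; 24 h compound exposure. Activity = increase over DMSO negative control.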

[3] = molecular target: Oxysterols receptor LXR-beta (Homo sapiens) (UniProt P55055); experiment: ATG_LXRb_TRANS: Attagene TRANS-FACTORIAL HepG2 Assay for human Liver X Receptor beta (LXRb) (AID 2282981); conditions: HepG2 Attagene TRANS GAL4-LXRb reporter, mRNA
Oxysterols receptor LXR-beta (Homo sapiens), sequence (P55055 whole entry, looked up, the tested form may be a part): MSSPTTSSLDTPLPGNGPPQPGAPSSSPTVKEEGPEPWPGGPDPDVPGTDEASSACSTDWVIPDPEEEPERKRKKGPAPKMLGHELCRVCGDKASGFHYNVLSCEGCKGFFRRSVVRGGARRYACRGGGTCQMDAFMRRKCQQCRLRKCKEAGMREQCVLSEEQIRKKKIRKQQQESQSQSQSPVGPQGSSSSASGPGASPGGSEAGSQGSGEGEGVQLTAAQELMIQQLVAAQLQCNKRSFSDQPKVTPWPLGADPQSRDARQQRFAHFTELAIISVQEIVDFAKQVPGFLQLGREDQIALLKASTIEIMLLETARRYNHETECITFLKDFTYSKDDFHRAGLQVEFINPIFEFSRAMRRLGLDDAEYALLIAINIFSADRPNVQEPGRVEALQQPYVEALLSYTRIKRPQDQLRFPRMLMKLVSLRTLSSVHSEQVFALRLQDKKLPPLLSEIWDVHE
Method in brief: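 Liver-derived HepG2 cells transfected with Gal4-responsive reporters were dosed for 24 h. Activation was scored as rise in reporter mRNA, by RT-PCR and capillary electrophoresis, above DMSO baseline.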

[4] = molecular target: Hepatocyte nuclear factor 4-alpha (Homo sapiens) (UniProt P41235); experiment: ATG_HNF4a_TRANS: Attagene TRANS-FACTORIAL HepG2 Assay for human Hepatocyte Nuclear Factor 4 alpha (HNF4a) (AID 2282982); conditions: HepG2 HNF4a transactivation reporter, mRNA readout
Hepatocyte nuclear factor 4-alpha (Homo sapiens), sequence (P41235 whole entry, looked up, the tested form may be a part): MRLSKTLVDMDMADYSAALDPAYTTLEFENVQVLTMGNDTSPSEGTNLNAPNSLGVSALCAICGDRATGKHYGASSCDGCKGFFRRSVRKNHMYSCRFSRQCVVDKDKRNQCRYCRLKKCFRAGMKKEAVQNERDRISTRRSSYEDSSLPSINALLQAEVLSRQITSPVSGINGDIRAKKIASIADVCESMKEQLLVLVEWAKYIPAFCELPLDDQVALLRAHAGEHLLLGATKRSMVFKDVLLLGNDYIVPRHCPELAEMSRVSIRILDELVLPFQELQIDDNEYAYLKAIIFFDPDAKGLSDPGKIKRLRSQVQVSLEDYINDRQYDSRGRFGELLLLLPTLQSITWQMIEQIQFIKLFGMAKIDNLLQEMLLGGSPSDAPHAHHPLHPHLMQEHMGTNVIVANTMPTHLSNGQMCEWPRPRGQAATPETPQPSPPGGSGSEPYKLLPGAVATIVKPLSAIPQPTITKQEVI
Method in brief: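 Using HepG2 liver cells transfected with GAL4-UAS reporter units, chemical-induced mRNA increases were assessed after 24 hours. Fluorescent RT-PCR fragments were separated by capillary electrophoresis and compared with DMSO negative controls.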

[5] = ATG_M_06_TRANS: Attagene TRANS-FACTORIAL HepG2 Assay for M06 Transcription Factor (Internal Marker) (AID 2282983); conditions: HepG2 Attagene TRANS M06 internal marker reporter
Method in brief: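 Read-out: fluorescent reporter cDNA fragments resolved by capillary electrophoresis after RT-PCR and HpaI cut. Source cells were HepG2 carrying transfected multi-reporter GAL4 constructs, dosed 24 h. Increase over DMSO control analysed.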

[6] = ATG_M_32_TRANS: Attagene TRANS-FACTORIAL HepG2 Assay for M32 Transcription Factor (Internal Marker) (AID 2282984); conditions: HepG2 Attagene TRANS M32 internal marker reporter;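 note: transcript level of a background control reporter unit measured by RT-PCR and capillary electrophoresis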
Method in brief: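 Fluorescence-detected mRNA induction, HepG2 liver cells, 24 h after dosing. Multiple GAL4-UAS reporter units introduced by transient transfection; background-control endpoint analysed for gain of signal against DMSO.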

[7] = molecular target: Nuclear receptor subfamily 4 group A member 2 (Homo sapiens) (UniProt P43354); experiment: ATG_NURR1_TRANS: Attagene TRANS-FACTORIAL HepG2 Assay for human Nuclear Receptor Related Protein 1 (NURR1) (AID 2282985); conditions: HepG2 Attagene TRANS reporter, mRNA readout
Nuclear receptor subfamily 4 group A member 2 (Homo sapiens), sequence (P43354 whole entry, looked up, the tested form may be a part): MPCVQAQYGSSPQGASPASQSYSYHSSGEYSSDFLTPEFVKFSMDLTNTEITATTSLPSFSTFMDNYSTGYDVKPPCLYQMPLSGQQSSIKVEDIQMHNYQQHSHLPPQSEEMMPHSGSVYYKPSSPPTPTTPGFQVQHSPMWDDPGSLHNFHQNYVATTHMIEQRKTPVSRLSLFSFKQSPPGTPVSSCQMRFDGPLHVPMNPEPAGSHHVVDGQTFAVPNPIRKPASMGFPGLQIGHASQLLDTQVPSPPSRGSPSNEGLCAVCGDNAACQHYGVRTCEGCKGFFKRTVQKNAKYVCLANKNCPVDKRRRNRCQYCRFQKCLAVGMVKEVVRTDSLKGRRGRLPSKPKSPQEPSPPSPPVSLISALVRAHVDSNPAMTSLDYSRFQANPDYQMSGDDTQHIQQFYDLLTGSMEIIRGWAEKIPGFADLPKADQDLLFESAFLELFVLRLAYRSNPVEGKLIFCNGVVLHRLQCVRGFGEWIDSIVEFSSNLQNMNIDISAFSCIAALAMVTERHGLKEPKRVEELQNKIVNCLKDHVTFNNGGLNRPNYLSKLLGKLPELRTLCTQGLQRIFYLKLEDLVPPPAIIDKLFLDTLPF
Method in brief: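 Chimeric NR-Gal4 proteins were expressed in human HepG2 cells bearing GAL4-UAS reporter units, and induced reporter mRNA was quantified 24 h post-dosing by RT-PCR and capillary electrophoresis.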

[8] = molecular target: Glucocorticoid receptor (Homo sapiens) (UniProt P04150); experiment: ATG_GR_TRANS: Attagene TRANS-FACTORIAL HepG2 Assay for human Glucocorticoid Receptor (GR) (AID 2282978); conditions: HepG2 Attagene TRANS GR reporter, mRNA transcription;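 note: activators score as hits since higher reporter transcript over DMSO is fitted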
Glucocorticoid receptor (Homo sapiens), sequence (P04150 whole entry, looked up, the tested form may be a part): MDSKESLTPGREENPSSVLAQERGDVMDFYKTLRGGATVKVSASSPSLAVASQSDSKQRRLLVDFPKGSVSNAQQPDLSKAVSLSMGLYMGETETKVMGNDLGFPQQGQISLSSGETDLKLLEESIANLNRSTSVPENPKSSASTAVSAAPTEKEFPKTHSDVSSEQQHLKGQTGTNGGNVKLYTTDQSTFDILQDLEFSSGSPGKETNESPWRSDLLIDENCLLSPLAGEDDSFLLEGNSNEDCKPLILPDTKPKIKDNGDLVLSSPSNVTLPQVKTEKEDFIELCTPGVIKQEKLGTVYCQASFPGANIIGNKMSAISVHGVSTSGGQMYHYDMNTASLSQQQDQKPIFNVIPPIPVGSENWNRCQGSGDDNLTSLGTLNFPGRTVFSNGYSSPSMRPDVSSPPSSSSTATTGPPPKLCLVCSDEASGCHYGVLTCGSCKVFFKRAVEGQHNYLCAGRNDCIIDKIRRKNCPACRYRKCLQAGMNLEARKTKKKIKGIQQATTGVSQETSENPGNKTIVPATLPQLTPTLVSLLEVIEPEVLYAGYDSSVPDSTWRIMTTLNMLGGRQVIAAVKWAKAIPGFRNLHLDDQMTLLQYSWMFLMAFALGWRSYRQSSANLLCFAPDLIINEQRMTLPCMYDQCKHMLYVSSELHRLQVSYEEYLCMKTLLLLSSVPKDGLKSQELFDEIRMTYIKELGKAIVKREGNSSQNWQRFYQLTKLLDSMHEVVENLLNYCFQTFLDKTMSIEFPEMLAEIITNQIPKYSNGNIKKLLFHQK
Method in brief: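 Reporter transcript levels, detected by fluorescence after RT-PCR and capillary electrophoresis, served as the endpoint. HepG2 cells bearing transfected GAL4-UAS reporters responsive to NR-GAL4 chimeras were incubated with compound 24 h; DMSO defined baseline.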

[9] = molecular target: Bile acid receptor (Homo sapiens) (UniProt Q96RI1); experiment: ATG_FXR_TRANS: Attagene TRANS-FACTORIAL HepG2 Assay for Farnesoid X Receptor (FXR) (AID 2282979); conditions: HepG2 Attagene TRANS FXR-GAL4 reporter transcription;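 note: hits raise reporter mRNA above DMSO so AC50 marks FXR activation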
Bile acid receptor (Homo sapiens), sequence (Q96RI1 whole entry, looked up, the tested form may be a part): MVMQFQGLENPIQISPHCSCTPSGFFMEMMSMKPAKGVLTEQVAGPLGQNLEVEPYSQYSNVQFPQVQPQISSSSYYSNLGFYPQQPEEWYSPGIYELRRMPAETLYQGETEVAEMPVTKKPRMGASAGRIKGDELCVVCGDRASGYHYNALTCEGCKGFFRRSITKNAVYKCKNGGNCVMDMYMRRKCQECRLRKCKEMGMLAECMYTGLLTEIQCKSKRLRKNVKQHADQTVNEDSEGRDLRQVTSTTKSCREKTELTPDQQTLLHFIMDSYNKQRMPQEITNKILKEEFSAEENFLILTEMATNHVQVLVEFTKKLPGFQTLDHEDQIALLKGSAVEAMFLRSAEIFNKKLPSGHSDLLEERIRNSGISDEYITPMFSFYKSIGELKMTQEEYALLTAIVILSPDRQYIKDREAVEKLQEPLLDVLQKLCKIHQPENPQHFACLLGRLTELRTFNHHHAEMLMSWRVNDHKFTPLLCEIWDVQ
Method in brief: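 Read-out: fluorescent reporter transcripts quantified by capillary electrophoresis after RT-PCR of total RNA. Source cells were HepG2 transiently carrying chimeric NR-GAL4 plus GAL4-UAS reporter units, dosed 24 h. Activity fitted upward relative to DMSO baseline.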

[10] = molecular target: Estrogen-related receptor gamma (Homo sapiens) (UniProt P62508); experiment: ATG_ERRg_TRANS: Attagene TRANS-FACTORIAL HepG2 Assay for human Estrogen-Related Receptor gamma (ERRg) (AID 2282977); conditions: HepG2 Attagene TRANS reporter, ERRg transactivation;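 note: hits increase reporter signal over DMSO so potencies reflect activators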
Estrogen-related receptor gamma (Homo sapiens), sequence (P62508 whole entry, looked up, the tested form may be a part): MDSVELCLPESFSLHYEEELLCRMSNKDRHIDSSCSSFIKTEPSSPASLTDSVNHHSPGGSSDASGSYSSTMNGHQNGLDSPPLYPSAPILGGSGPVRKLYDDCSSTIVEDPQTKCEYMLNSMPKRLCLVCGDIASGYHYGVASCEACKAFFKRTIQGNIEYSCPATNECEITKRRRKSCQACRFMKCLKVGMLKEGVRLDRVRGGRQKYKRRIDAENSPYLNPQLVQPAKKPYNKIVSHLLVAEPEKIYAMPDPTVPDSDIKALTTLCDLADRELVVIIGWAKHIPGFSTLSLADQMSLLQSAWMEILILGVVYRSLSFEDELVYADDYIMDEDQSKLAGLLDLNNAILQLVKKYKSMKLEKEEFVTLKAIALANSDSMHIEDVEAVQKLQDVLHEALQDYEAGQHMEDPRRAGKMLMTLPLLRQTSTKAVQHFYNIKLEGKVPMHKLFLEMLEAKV
Method in brief: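 Readout: fluorescent reporter-mRNA fragments resolved by capillary electrophoresis after RT-PCR and HpaI cut. Cells: transiently transfected HepG2 carrying GAL4-UAS reporters driven by exogenous NR-Gal4 chimeras, dosed 24 h. Activity fitted upward relative to DMSO baseline.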

Measured: AC50

Cc1cc(-c2ccc(N)c(C)c2)ccc1N
not listed: [8] | [9] | [10]
inactive: all other assays above

CC(c1ccc(O)cc1)(c1ccc(O)cc1)c1ccc(O)cc1
inactive: [1] | [8] | [5] | [6]
active: [9] 2.98 µM

Clc1ccc(C(c2ccccc2Cl)C(Cl)(Cl)Cl)cc1 (stereo not drawn)
not listed: [4] | [9]
inactive: all other assays above

CCCCCCCCCc1ccc(O)cc1
inactive: [2] | [3] | [4] | [5] | [6] | [7]

CO/C=C(/C(=O)OC)c1ccccc1COc1cccc(C(F)(F)F)n1
active: [7] 29.3 µM
inactive: [9] | [6]

Oc1c(Cl)c(Cl)c(Cl)c(Cl)c1Cl
not listed: [1] | [10]
inactive: all other assays above

NS(=O)(=O)C(F)(F)C(F)(F)C(F)(F)C(F)(F)C(F)(F)C(F)(F)C(F)(F)C(F)(F)F
not listed: [1] | [10]
inactive: all other assays above

CC#Cc1cc(C)nc(Nc2ccccc2)n1
inactive: [8] | [3] | [5] | [6] | [7]

O=NN(c1ccccc1)c1ccccc1
inactive: [9] | [5]

C=CC(=O)NCNC(=O)C=C
inactive: [3] | [5] | [7]

CCCCCCCCOC(=O)c1ccccc1C(=O)OCCCCCCCC
inactive: [9] | [6]

Oc1ccc(Cl)cc1Cl
not listed: [1] | [8]
inactive: all other assays above

Nn1cnnc1
inactive: [8] | [2] | [3] | [5]

O=C(N[C@H]1CN2CCC1CC2)c1cc2ccoc2cn1
inactive: [8] | [2] | [3] | [4] | [5] | [6]

ClC1=C(Cl)[C@]2(Cl)[C@@H]3[C@H]4C[C@H]([C@@H]5O[C@H]45)[C@@H]3[C@@]1(Cl)C2(Cl)Cl
inactive: [10] | [8] | [6] | [7]

ClC1=C(Cl)[C@]2(Cl)[C@@H]3[C@@H](Cl)[C@H]4O[C@H]4[C@@H]3C1(Cl)C2(Cl)Cl
inactive: [8] | [3] | [5]
